ssDAF12 agonist – activators of S. stercoralis DAF-12 nuclear receptor | HEK293 ssDAF-12/GRIP1 lit1-tk-luc reporter, luminescence; % of 3 µM dafachronic acid response | activation, % at 6.8 µM | actives 1% (n = 370,000) | AID 652126;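 active means activation above the mean over all tested compounds plus 3 SD, cut at about 0.9% in these data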;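 further: 0% = DMSO-only wells and 100% = 3 µM delta7-dafachronic acid wells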
hcDAF-12 act – activates DAF-12 receptor from parasite H. contortus. HEK293 hcDAF-12 lit1-tk-luc reporter, luminescence; 0% DMSO, 100% Δ7-dafachronic acid. activation, % at 6.8 µM. actives 1.4% (n = 370,000);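 active means activation above the mean of all tested compounds plus 3 SD, cut at about 5.5% in these data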;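 further: 100% = response to 3 µM Δ7-dafachronic acid high control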
DAX1 inh-1 – NR0B1 (DAX1) inhibition; P51843; HEK293 Gal4-DAX1 luciferase reporter, luminescence; inhibition, % at 6.75 µM; actives 0.99% (n = 340,000);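 active means inhibition above the mean over all tested compounds plus 3 SD, cut at about 4.2% in these data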;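 further: 0% = DAX1-transfected cells with DMSO and 100% = empty-vector control cells with DMSO; inhibition shows as a rise in luminescence from relieved DAX1 repression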
hgDAF12 agonist – agonists of H. glycines DAF-12 nuclear receptor. HEK293 GAL4-hgDAF12 UAS-luciferase reporter, agonist luminescence; normalized to butyrate control. activation, % at 6.8 µM. actives 1.8% (n = 370,000);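 active means activation above a cutoff set at the mean of all screened compounds plus 3 SD, cut at about 10% in these data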;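 further: 0% = DMSO wells and 100% = sodium butyrate wells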
AHR act – activates the human aryl hydrocarbon receptor. AID 2796. P35869. actives 2.5% (n = 320,000). activation, % at 5 µM. AHR-responsive luciferase reporter cells, luminescence; in the data active means activation above about 47%;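 further: 0% = vehicle wells and 100% = reference agonist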
Target sequence (P35869 whole entry, looked up): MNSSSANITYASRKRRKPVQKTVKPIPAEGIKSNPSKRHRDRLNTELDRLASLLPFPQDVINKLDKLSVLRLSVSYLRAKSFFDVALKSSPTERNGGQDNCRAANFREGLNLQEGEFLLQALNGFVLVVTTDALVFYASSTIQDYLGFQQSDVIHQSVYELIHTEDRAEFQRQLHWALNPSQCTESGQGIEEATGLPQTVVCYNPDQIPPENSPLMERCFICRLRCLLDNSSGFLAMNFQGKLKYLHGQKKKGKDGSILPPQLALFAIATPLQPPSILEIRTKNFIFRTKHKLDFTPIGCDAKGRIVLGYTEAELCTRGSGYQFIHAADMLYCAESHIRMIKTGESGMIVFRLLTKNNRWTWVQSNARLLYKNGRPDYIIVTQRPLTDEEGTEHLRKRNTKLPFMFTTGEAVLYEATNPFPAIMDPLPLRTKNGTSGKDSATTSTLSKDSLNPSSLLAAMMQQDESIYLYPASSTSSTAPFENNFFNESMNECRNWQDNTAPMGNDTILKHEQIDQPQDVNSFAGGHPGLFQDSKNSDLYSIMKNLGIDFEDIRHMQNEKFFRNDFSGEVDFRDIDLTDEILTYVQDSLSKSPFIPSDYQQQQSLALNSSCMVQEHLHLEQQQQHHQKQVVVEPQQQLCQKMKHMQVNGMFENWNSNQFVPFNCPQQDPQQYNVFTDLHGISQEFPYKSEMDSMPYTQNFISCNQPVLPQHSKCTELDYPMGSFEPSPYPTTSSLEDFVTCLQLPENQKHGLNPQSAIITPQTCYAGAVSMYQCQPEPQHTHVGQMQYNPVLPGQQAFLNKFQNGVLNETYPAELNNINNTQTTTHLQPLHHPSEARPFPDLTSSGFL
DAX1 inh-2 – inhibitors of DAX1 repression of SF-1 activated StAR promoter; inhibition, % at 6.8 µM; AID 652010; HEK293T StAR-luciferase reporter, SF-1/DAX-1 repression relief; actives 1.1% (n = 370,000);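 active means inhibition above the mean over all tested compounds plus 3 SD, cut at about 3.6% in these data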;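 further: 0% = DAX-1 cells with DMSO and 100% = cells lacking DAX-1 with DMSO; higher inhibition means more luminescence from relief of DAX-1 repression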
LXRb hcDAF ctr – activates human LXR-beta, counter-screen for hcDAF-12 agonists. shares compounds with hcDAF-12 act. HEK293 Gal4-LXR tk-luc reporter, luminescence, 24 h; normalized: DMSO 0%, positive control 100%. activation, % at 6.8 µM. 3,400 tested, under 10 active. AID 743027;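 active means mean percent activation of the reporter above a cutoff set as the average over tested compounds plus their standard deviation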
hcDAF12 ag – hcDAF-12 agonism, confirmation assay. actives 61% (n = 3,400). activation, % at 6.8 µM. HEK293 hcDAF-12 lit1-tk-luc reporter, luminescence; % of Δ7-dafachronic acid response. shares compounds with hcDAF-12 act;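 active means mean activation across triplicate tests above the threshold derived from the earlier primary screen, cut at about 5.5% in these data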;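 further: 0% = DMSO only wells and 100% = 3 µM Δ7-dafachronic acid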
* = called active by the depositor; . = no result shown. Hits are enriched below; roughly 5.7% of the tested compounds scored in any of these assays.

SMILES | ssDAF12 agonist | hcDAF-12 act | DAX1 inh-1 | hgDAF12 agonist | AHR act | DAX1 inh-2 | LXRb hcDAF ctr | hcDAF12 ag
O=C(CNCc1ccccc1[N+](=O)[O-])N1CCC2(CC1)OCCO2 | 0.3 | 7.0* | . | 12.8* | . | 2.0 | 0.5 | 4.6
O=C(Nc1ccc2[nH]ccc2c1)c1ccccc1 | 0.6 | 9.2* | -1.5 | 12.4* | -3.9 | 2.9 | 1.7 | 9.5*
Clc1ncccc1-c1nnn(-c2ccccc2)n1 | 0.3 | 6.8* | 0.6 | 13.1* | 29.5 | 2.4 | 1.5 | 7.0*
Cc1cc(O)c(C(=O)/C=C/c2ccccc2O)c(=O)o1 | 0.7 | 6.8* | 0.9 | 5.1 | . | 0.2 | 0.0 | 2.9
CCc1cccc(NC(=O)C2CCCN(S(=O)(=O)c3cccs3)C2)c1 (stereo not drawn) | -0.9 | -3.5 | -2.4 | 1.4 | 8.6 | -0.6 | . | .
CCCN(CCC)c1cc(=O)nc2ccccn12 | -1.3 | 0.8 | . | -3.0 | . | -0.5 | . | .
Cc1noc(/C=C/N(C)C)c1S(=O)(=O)N1CCc2ccccc21 | 0.2 | 7.4* | 2.3 | -3.1 | 20.0 | 0.3 | -0.2 | 5.7*
CCOC(=O)c1sc(NC(=O)c2cccs2)nc1C | 1.9* | 11.2* | 1.6 | 5.7 | . | 1.4 | 1.0 | 6.3*
Cc1cccc(/C=N/c2sc3c(c2C#N)CCN(Cc2ccccc2)C3)c1O | 0.7 | 13.6* | 3.4 | 0.1 | 9.9 | 0.2 | 0.0 | 6.7*
Oc1ccc(Br)cc1-c1cc(-c2ccccc2)n[nH]1 | 1.6* | 8.1* | -0.6 | 4.6 | 60.8* | -0.1 | 0.0 | 5.2
CCOc1ccc(NC(=O)Nc2cccs2)cc1 | 0.6 | 7.3* | 0.0 | 10.7* | 8.8 | 3.0 | 1.4 | 5.2
Nc1ccccc1NC(=O)c1ccccc1N | -0.3 | 0.2 | -0.2 | 5.0 | 8.4 | 0.5 | . | .
COc1cc(N=Nc2cccc(S(N)(=O)=O)c2)c2ccccc2c1N | 0.3 | 9.2* | 2.9 | -1.9 | 56.8* | -0.2 | 0.2 | 2.7
O=C(Nc1ccc(Cl)cn1)c1ccc2[nH]c(=O)c(=O)[nH]c2c1 | -0.8 | -0.1 | 0.2 | 1.8 | 5.8 | -0.1 | . | .
O=C1CCC2(CC1)NC(=O)N(c1ccccc1)N2 | 1.1* | 6.5* | 0.1 | 8.1 | 0.7 | -0.3 | -0.2 | 0.4
Cc1nc2cc(-c3ccccc3)nn2c(N)c1-c1ccccc1 | -1.3 | 0.5 | 0.3 | -1.9 | -7.0 | 0.7 | . | .
N#C/C(=C\c1c(Cl)cccc1Cl)c1nc2ccccc2o1 | -1.3 | 6.6* | 0.1 | 0.7 | 2.1 | -0.6 | -0.4 | 0.1
CCn1c(SCC(=O)Nc2ccc(-c3nc4ccc(C)cc4s3)cc2)nnc1-c1ccccc1 | . | . | . | . | 3.0 | . | . | .
COc1cccc(/C=N/Nc2nnc3c(n2)[nH]c2ccccc23)c1OC | -0.7 | 7.1* | 0.7 | 1.0 | 27.6 | -0.5 | 0.2 | 3.5
Cc1cnc(C(=O)OCC(=O)Nc2ccc(Cl)cn2)cn1 | -1.1 | -0.1 | 1.8 | 1.7 | 5.1 | 1.6 | . | .
Nc1c(Cl)c(Cl)nc(C(=O)N/N=C/c2ccco2)c1Cl | 0.1 | 6.9* | -1.3 | 3.0 | 53.4* | 0.0 | -0.3 | 3.4
CCN(CC(=O)Nc1c(F)cccc1F)C(=O)c1ccc(S(=O)(=O)NCc2ccco2)cc1 | -1.1 | -1.1 | -1.0 | -0.2 | -1.1 | -2.3 | . | .
Cc1cc(Br)cn2c(Cc3ccccc3)c(-c3cccc(Cl)c3)nc12 | 0.2 | 7.0* | . | 3.1 | . | -0.8 | -0.1 | 1.5
Nn1c(SCC(=O)Nc2ccccc2-c2ccccc2)nnc1-c1cc(-c2ccccc2)n[nH]1 | -1.0 | -0.3 | . | 1.2 | . | -0.8 | . | .
O=C(O)C1C2CCC(O2)C1C(=O)Nc1ccc(F)cc1 (stereo not drawn) | -1.2 | 0.8 | -0.7 | 0.0 | -0.9 | 0.3 | . | .
SMILES | ssDAF12 agonist | hcDAF-12 act | DAX1 inh-1 | hgDAF12 agonist | AHR act | DAX1 inh-2 | LXRb hcDAF ctr | hcDAF12 ag
CN(C)c1ccc(-c2nnc(-c3ccccc3F)o2)cc1 | 0.9 | 10.2* | 0.7 | 13.0* | 63.0* | 3.2 | 1.5 | 6.5*
Cn1cc(-c2nnc(-c3ccccc3)o2)c2ccccc21 | 1.3* | 7.9* | 4.1 | 17.0* | 48.9* | 3.4 | 1.9 | 18.0*
O=C(O)c1ccn2c(C(=O)c3ccccc3)c(-c3ccccc3)cc2c1 | -1.0 | -1.2 | 0.2 | -1.4 | -2.5 | -0.8 | . | .
Oc1ccccc1C=NC(N=Cc1ccccc1O)c1ccccc1O (stereo not drawn) | 0.0 | 0.0 | . | 0.9 | . | -0.1 | . | .
CCOC(=O)c1ccc(COc2ccc(C(C)C)cc2)o1 | 0.0 | 1.8 | 1.8 | 9.9 | 0.0 | 3.6 | . | .
NC(Cc1ccc(F)cc1)c1csc(Nc2ccc(S(N)(=O)=O)cc2)n1 (stereo not drawn) | -1.4 | -0.6 | . | 1.1 | . | 0.3 | . | .
N/C(=N/OCc1cccc([N+](=O)[O-])c1)c1nonc1N | -1.1 | -2.9 | -1.9 | 0.5 | 0.9 | -1.0 | . | .
Cc1cccc(C2c3[nH]c4ccccc4c3CCN2C(=O)CN2CCOC2=O)n1 (stereo not drawn) | 0.3 | 7.0* | -0.1 | -1.9 | 10.8 | -0.6 | -0.2 | 6.1*
O=C(CN1C(=O)C2CCCCC2C1=O)OCC(=O)c1ccc(F)cc1 (stereo not drawn) | -0.8 | -0.8 | 0.4 | 0.8 | -0.3 | 0.3 | . | .
O=C(NC1CC1)c1cc2ccccc2o1 | -0.3 | -1.8 | 0.3 | 3.7 | -0.3 | 1.2 | . | .
COc1ccc(C(=O)NC(CCSC)C(=O)NCc2nnc3ccccn23)cc1 (stereo not drawn) | -0.8 | -1.3 | -0.4 | -0.3 | . | 0.1 | . | .
CCCCCCCCN1C(=O)[C@@H](CC(=O)N2CCN(C(=O)c3ccco3)CC2)C[C@@]2(C(=O)OC)C1=C[C@H](C1CCCC1)O[C@@H]2C | -1.0 | 0.4 | . | 0.7 | . | 0.1 | . | .
Cc1cnc(NC(=O)Nc2ccc(OCc3ccccc3)cc2)c(Br)c1 | 0.0 | 7.3* | 0.2 | 6.1 | 6.3 | 0.2 | -0.3 | 1.5
O=C(NCc1ccccc1)c1ccc(Cl)cc1[N+](=O)[O-] | -1.0 | 0.3 | 0.9 | -0.4 | 0.9 | 0.7 | . | .
COc1cccc(NC(=O)N2CCC(NC(=O)C(Cc3ccccc3F)NC(C)=O)CC2)c1 (stereo not drawn) | -0.9 | 1.9 | 0.0 | 0.6 | 2.1 | -0.1 | . | .
COc1ccc(OC)c(Nc2nc(-c3cccs3)cs2)c1 | 0.9* | 7.4* | -0.6 | 3.6 | 47.7* | 0.5 | -0.1 | 4.6
O=C(Nc1ccccc1O)c1ccc([N+](=O)[O-])cc1 | 1.4* | 7.0* | -0.3 | 6.4 | 70.3* | 0.8 | -0.1 | 3.1
CSCCC(NC(=O)c1ccc(Cl)cc1)C(=O)OCC(=O)Nc1cc(Cl)ccc1C#N (stereo not drawn) | 0.3 | 7.5* | 0.4 | 0.9 | 56.1* | -0.3 | -0.3 | 3.3
